PubChem BioAssay AID488969 (Vanderbilt High Throughput Screening Facility, 2010)
Several values for one entry are separate records, joined by “and”; a condition that tells them apart may be missing. Equal values may be shown once. The full ranking holds about 110,000 compounds; the median of “z-score” is about -0.1, and the highest 2% start at about 2. Shown is part of a subset that was picked to be rich in the highest values. Activity calls are given as the source filed them.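 Rule for the calls: active = z-score in the third read window above 3 or below -3; inactive = the rest.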

Each molecule was assayed against Metabotropic glutamate receptor 8 (Rattus norvegicus) (UniProt P70579) (assay: mGluR8 Gi/Go-coupled signaling modulation – cell-based, rat, thallium flux, HTS, primary screen (AID 488969)). Details: HEK293 rat mGluR8, GIRK (G protein-gated inwardly rectifying potassium channel) thallium flux, FluoZin2; at 10 µM; stronger effect = higher value; submaximal glutamate (EC20) added with thallium.
Chain of Metabotropic glutamate receptor 8 (Rattus norvegicus) (P70579 whole entry, looked up): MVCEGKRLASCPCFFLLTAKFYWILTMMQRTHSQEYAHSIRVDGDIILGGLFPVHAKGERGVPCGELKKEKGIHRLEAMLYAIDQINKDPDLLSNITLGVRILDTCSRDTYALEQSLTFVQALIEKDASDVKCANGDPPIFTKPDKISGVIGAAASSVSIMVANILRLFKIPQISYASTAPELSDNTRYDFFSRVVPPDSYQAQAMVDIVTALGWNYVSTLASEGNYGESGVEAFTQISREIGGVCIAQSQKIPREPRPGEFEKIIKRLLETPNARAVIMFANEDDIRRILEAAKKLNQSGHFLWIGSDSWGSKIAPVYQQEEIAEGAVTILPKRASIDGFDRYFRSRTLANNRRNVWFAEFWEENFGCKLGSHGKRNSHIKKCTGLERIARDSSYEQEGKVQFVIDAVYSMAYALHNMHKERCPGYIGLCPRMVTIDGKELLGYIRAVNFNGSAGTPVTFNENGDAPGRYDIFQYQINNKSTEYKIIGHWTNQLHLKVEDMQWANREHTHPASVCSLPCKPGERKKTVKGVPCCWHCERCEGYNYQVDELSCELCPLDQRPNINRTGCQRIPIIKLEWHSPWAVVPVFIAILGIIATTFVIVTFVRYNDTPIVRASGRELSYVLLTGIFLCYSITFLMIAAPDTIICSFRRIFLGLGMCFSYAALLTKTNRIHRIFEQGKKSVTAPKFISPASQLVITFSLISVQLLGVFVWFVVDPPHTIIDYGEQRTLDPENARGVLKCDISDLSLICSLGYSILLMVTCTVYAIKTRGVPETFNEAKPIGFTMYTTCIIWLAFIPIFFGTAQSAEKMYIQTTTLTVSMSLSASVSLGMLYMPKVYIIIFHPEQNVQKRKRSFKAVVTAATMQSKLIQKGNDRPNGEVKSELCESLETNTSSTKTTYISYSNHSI

SMILES	z-score
CC/C(C)=N/NC(=S)NCc1ccco1	0.0671
Cc1c(NC(=O)c2cc(-n3cnnc3)ccc2Cl)cccc1-c1nc2ccccc2o1	-0.115
Cc1ccc(C)c(C(=O)CN2C3=NCCCN3c3ccccc32)c1	0.0716
OCCN(Cc1ccccc1)Cc1ccc(C(F)(F)F)cc1	-0.0102
CCCCn1nc2cc(C(=O)NCCc3ccc(C)cc3)ccc2c1OCC	-0.356
CC(NC(=O)c1ccc(F)cc1)c1nc2ccccc2n1Cc1ccccc1F (stereo unspecified)	-0.254
Cc1ccc(NC(=O)Cn2cccc2)cc1Cl	2.51
COc1ccc2c(c1)c(=O)oc1cc(OCC(=O)NC3CCCCC3)ccc12	0.0339
CCN(CC)C(=O)/C(=C\c1cccc([N+](=O)[O-])c1)NC(=O)c1ccco1	-0.281
CN(C(=S)Nc1ccc(Oc2ccccc2)cc1)C1CCCCC1	0.0776
O=C(OCCN1C(=O)c2cccc3c(N4CCOCC4)ccc(c23)C1=O)c1cc(Cl)cc(Cl)c1	5.23 (active)
CC(C)CC(C(=O)O)N(Cc1ccccc1)Cc1ccccc1 (stereo unspecified)	-0.132
CCCc1nc(SCC(=O)c2ccccc2)c2c(=O)n(C)c(=O)n(C)c2n1	0.819
Cc1ccc2c(CC(=O)NC3CCCc4ccccc43)coc2c1 (stereo unspecified)	4.11 (active)
Cc1ccc(NC(=O)COC(=O)c2ccccc2Nc2ccccc2)cc1	-0.179
O=C(Nc1cccc2ncccc12)c1ccc(-c2ccc(Br)cc2)o1	-0.163
CCOc1ccc2nc(NC(=S)N(C)C)sc2c1	-0.436
CNC(=S)N=Nc1c(O)[nH]c2ccc(C(C)C)cc12	5.56 (active)
COc1ccc(Cn2nnnc2C(c2ccc(C)cc2)N2CCN(C3CCCC3)CC2)cc1 (stereo unspecified)	0.353

SMILES	z-score
CC(/C=C\c1cccnc1)=C/C(=O)O	-0.175 and 6.26 (active)
CCOC(=O)CC(=O)CSc1nc2cc(C)ccc2cc1C	0.9
COc1cccc(C2CC(c3ccc(F)cc3)Nc3nc(N)nn32)c1 (stereo unspecified)	0.0383
Nc1nc(SCc2ccc([N+](=O)[O-])cc2)c2ncn(C3OC(CO)C(O)C3O)c2n1 (stereo unspecified)	2.28
Cc1cccc(NC(=O)Cc2cccs2)n1	-0.58
O=C(NCC(c1cccs1)N1CCOCC1)c1ccccc1NS(=O)(=O)c1ccc(Cl)cc1 (stereo unspecified)	-0.359
Clc1ncnc2scc(C3COc4ccccc4O3)c12 (stereo unspecified)	-0.228
O=C(NCc1cccs1)C1CCN(S(=O)(=O)c2cccs2)CC1	-0.232
CCOC(=O)c1ccc(NS(=O)(=O)c2ccc(SC)cc2)cc1	-0.12
O=c1c2ccccc2c(-c2ccccc2)nn1Cc1ccc(Cl)cc1	-0.152
CN1CC2=Cc3ccccc3OC23Oc2ccccc2C=C3C1	2.01
O=C(COC(=O)C1CC2C=CC1C2)Nc1ccccc1 (stereo unspecified)	0.0334
Cc1cc([N+](=O)[O-])ccc1NC(=O)Cc1ccc(F)cc1	-0.108
CCn1c(-c2cccs2)nc2ccccc21	-0.122
COc1ccc(-c2cc(C(=O)OCC(=O)N3CCCC3)c3ccccc3n2)cc1	-0.231
O=C(CC(=O)c1ccccc1)Nc1ccc2c(c1)OCCO2	-0.987
O=C(CCCc1nc(-c2ccc(Cl)cc2)no1)N1CCOCC1	3.9 (active)
O=C(CCCCCN1C(=O)c2ccccc2C1=O)Nc1ccc(F)cc1	-0.0499
COC(=O)c1ccccc1NC(=S)N(Cc1ccc2c(c1)OCO2)Cc1cc2cc(C)ccc2[nH]c1=O	2.03

SMILES	z-score
C=CCC(NCc1ccco1)c1ccc(OC)cc1OC (stereo unspecified)	-0.246
CCc1ccccc1NC(=S)N1CCC(C(=O)c2ccc(F)cc2)CC1	0.202
O=C(NCCc1ccc(Cl)cc1)C1CCC(=O)N1Cc1ccccc1Cl (stereo unspecified)	-0.0695
COc1ccc(CCN(Cc2cccs2)S(=O)(=O)c2ccc(S(=O)(=O)N3CCC(C)CC3)cc2)cc1OC	-0.101
CCNS(=O)(=O)c1cc(S(C)(=O)=O)ccc1Cl	8.32 (active)
CCCC(=O)Nc1c(-c2ccc(OC)cc2)c(=O)c2ccccc2n1C	-0.253
Cc1cc(C)cc(N(CC(=O)O)S(=O)(=O)c2c(C)noc2C)c1	-0.132
Cn1nnnc1SCC(=O)NC1CCCCC1	-0.00615
Cc1nnc(SCC(=O)NN2C(=O)NC3(CCCCC3)C2=O)s1	-0.0833
Cc1ccccc1-c1nc(CN2CCC(C(=O)NCCCN3CCCC3)CC2)c(C)o1	2.76
Cc1ccccc1Nc1nnc(C)c(=O)n1N	0.0745
O=S(=O)(Nc1ccc(N2CCCCC2)cc1)c1cccs1	-0.488
Cc1occc1C(=O)N/N=C/C1=C(N2CCOCC2)C(=C\c2ccc(Cl)cc2Cl)/CC1	0.0547
CCN1C(=O)/C(=C2/Sc3ccc(OC)cc3N2C)SC1=Nc1ccc(C(C)=O)cc1	-0.0997
CCOc1ccc(C(=O)/C=C/c2ccccc2C(F)(F)F)cc1	-0.354
CN1CCN(/C=N/c2c(C#N)cnn2C)CC1	0.146
CCN(CC)C(=O)c1ccc(C)c(Br)c1	-0.37
CC(C)CNC(=O)c1ccccc1NC(=O)Nc1ccccc1	0.337
